# Reference: PubChem BioAssay (Tox21)
# Results filed as inconclusive are left out. Entries that show only a call come without a potency. Calls of active or inactive are those of the source. Unless noted, the call rests on the fitted dose curve; in most records, active means well fitted curve in the direction sought with a large enough effect in the repeat runs; inconclusive means weak or mixed curves; inactive means no such curve, though single readings can be large; an effect the other way counts as inactive or inconclusive.
# Assays:
# [1] = qHTS assay to test for compound auto fluorescence at 535 nm (green) in HEK293 cells (AID 720680)
# [2] = qHTS assay to test for compound auto fluorescence at 460 nm (blue) in HEK293 cell free culture (AID 720681)
# Summary of the method: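 Compounds were added to cell-free DMEM with 10% FBS and fluorescence read directly. The blue channel used 405 nm excitation and 460 nm emission, with triamterene as the reference fluorophore.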
# [3] = qHTS assay to test for compound auto fluorescence at 535 nm (green) in HEK293 cell free culture (AID 720682)
# Summary of the method: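 Compounds were pin-transferred into cell-free DMEM with 10% FBS, and green fluorescence was read at excitation 485 nm and emission 535 nm. Intensities were expressed as fluorescein-equivalent values.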
# [4] = qHTS assay to test for compound auto fluorescence at 590 nm (red) in HEK293 cell free culture (AID 720683)
# Summary of the method: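 Cell-free wells of DMEM with 10% FBS received compound, and intrinsic fluorescence was read at excitation/emission 540/590 nm. Values expressed as equivalence to Rose Bengal sodium.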
# [5] = qHTS assay to test for compound auto fluorescence at 590 nm (red) in HepG2 cell free culture (AID 720684)
# Summary of the method: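 Compounds are added to culture medium (MEM, 10% FBS) lacking cells, then fluorescence is read at excitation 540 nm, emission 590 nm, with Rose Bengal sodium as the equivalency standard.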
# [6] = qHTS assay to test for compound auto fluorescence at 460 nm (blue) in HepG2 cell free culture (AID 720685)
# Summary of the method: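 Compound (23 nL) or DMSO pinned into cell-free MEM with 10% FBS; blue fluorescence read at 405/460 nm excitation/emission, expressed as auto-fluorescence equivalency to triamterene.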
# [7] = qHTS assay to test for compound auto fluorescence at 535 nm (green) in HepG2 cell free culture (AID 720686)
# [8] = qHTS assay to test for compound auto fluorescence at 460 nm (blue) in HepG2 cells (AID 720687)
# Summary of the method: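 HepG2 cells in MEM with 10% FBS, attached overnight at 37 C, were exposed to compound or DMSO for 1 hr at 37 C, 5% CO2. Blue fluorescence was read at 405/460 nm, with triamterene as reference fluorophore.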
# [9] = biological target: Glucocorticoid receptor (Homo sapiens) (UniProt P04150); test: qHTS assay to identify small molecule agonists of the glucocorticoid receptor (GR) signaling pathway (AID 720691; active means well fitted activation curve with a large enough effect in the signal ratio in the repeat runs, not every such curve was filed as active; the % refers to the signal ratio); conditions: GR-bla HeLa, beta-lactamase reporter ratio, 18 h; activation: at 62.4 µM (top of the series)
# Summary of the method: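 qHTS in GR-bla HeLa cells: 4 h settling at 37 C/5% CO2, 18 h compound incubation at 37 C, 2 h LiveBLAzer B/G FRET substrate at room temperature, fluorescence intensity measured.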
# [10] = biological target: Glucocorticoid receptor (Homo sapiens) (UniProt P04150); test: qHTS assay to identify small molecule antagonists of the glucocorticoid receptor (GR) signaling pathway (AID 720692; active means well fitted inhibition curve with a large enough effect in the signal ratio in the repeat runs, not every such curve was filed as active; the % refers to the signal ratio; further: potency means the concentration at half of the fitted maximal effect)
# Summary of the method: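 Inhibition of glucocorticoid signalling is measured in HeLa cells with a GRE-controlled beta-lactamase reporter; cells are co-treated with compound and 5 nM dexamethasone (final) for 18 h before FRET substrate readout.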
# [11] = qHTS assay to identify small molecule antagonists of the glucocorticoid receptor (GR) signaling pathway - cell viability counter screen (AID 720693); further: nearly all actives have a fitted effect of over 55% in size
# [12] = qHTS assay for identifying genotoxic compounds that show differential cytotoxicity against isogenic chicken DT40 cell lines with known DNA damage response pathways - wild type cell line (AID 743012); further: nearly all actives have a fitted effect of over 60% in size; further: potency means the concentration at half of the fitted maximal effect
# Summary of the method: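 First, wild type DT40 cells were plated at 300 per well and equilibrated about 0.5 h at 37 C/5% CO2. Next, compounds in DMSO were added and exposure lasted 40 h. Finally, CellTiter-Glo was added for 30 min at room temperature and luminescence recorded.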
# [13] = qHTS assay for identifying genotoxic compounds that show differential cytotoxicity against isogenic chicken DT40 cell lines with known DNA damage response pathways - Rev3 mutant cell line (AID 743014); further: nearly all actives have a fitted effect of over 55% in size; further: potency means the concentration at half of the fitted maximal effect
# [14] = qHTS assay for identifying genotoxic compounds that show differential cytotoxicity against isogenic chicken DT40 cell lines with known DNA damage response pathways - Rad54/Ku70 mutant cell line (AID 743015); further: nearly all actives have a fitted effect of over 60% in size; further: potency means the concentration at half of the fitted maximal effect
# [15] = qHTS assay to identify small molecule antagonists of the androgen receptor (AR) signaling pathway - cell viability counter screen (AID 743033; further: nearly all actives have a fitted effect of over 45% in size)
# [16] = qHTS assay to identify small molecule antagonists of the androgen receptor (AR) signaling pathway using the MDA cell line - cell viability counter screen (AID 743041; further: nearly all actives have a fitted effect of over 45% in size)
# Summary of the method: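 Same-well cytotoxicity was assessed by CellTiter-Fluor in MDA-kb2 AR-luc cells after 16 h of compound treatment under R1881 agonism.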
# [17] = biological target: Androgen receptor (Homo sapiens) (UniProt P10275); test: qHTS assay to identify small molecule agonists of the androgen receptor (AR) signaling pathway (AID 743036; active means well fitted activation curve with a large enough effect in the signal ratio in the repeat runs, with a control signal flat, not every such curve was filed as active; the % refers to the signal ratio; further: potency means the concentration at half of the fitted maximal effect)
# Summary of the method: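 Activation was read as beta-lactamase FRET signal from LiveBLAzer B/G substrate, added for 2 h at room temperature. Before that, GeneBLAzer AR-UAS-bla GripTite (HEK293) cells had 16 h compound exposure at 37C.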
# [18] = biological target: Androgen receptor (Homo sapiens) (UniProt P10275); test: qHTS assay to identify small molecule agonists of the androgen receptor (AR) signaling pathway using the MDA cell line (AID 743040; further: nearly all actives have a fitted effect of over 20% in size; further: potency means the concentration at half of the fitted maximal effect)
# Summary of the method: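 Human breast carcinoma MDA-kb2 reporter cells (MMTV-luc, AR/GR elements) were treated for 16 h at 37C in 0% CO2 following a 5 h settling period. Signal was quantified by ONE-Glo luminescence.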
# [19] = biological target: Androgen receptor (Homo sapiens) (UniProt P10275); test: qHTS assay to identify small molecule antagonists of the androgen receptor (AR) signaling pathway using the MDA cell line (AID 743042; further: nearly all actives have a fitted effect of over 55% in size)
# Summary of the method: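 MDA-kb2 breast carcinoma cells carrying MMTV-luciferase (AR/GR responsive) were co-treated with compounds and the agonist R1881 for 16 h at 37C. Inhibition read as ONE-Glo luminescence; CellTiter-Fluor fluorescence measured in parallel for cytotoxicity.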
# [20] = biological target: Androgen receptor (Homo sapiens) (UniProt P10275); test: qHTS assay to identify small molecule antagonists of the androgen receptor (AR) signaling pathway (AID 743035; active means well fitted inhibition curve with a large enough effect in the signal ratio in the repeat runs, not every such curve was filed as active; the % refers to the signal ratio)
# Summary of the method: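 Beta-lactamase FRET read (2 h RT incubation with LiveBLAzer B/G) following 16 h of compound plus R1881 treatment of AR-UAS-bla HEK293 cells, which had been pre-incubated 4 h at 37C.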
# Sequence of Glucocorticoid receptor (Homo sapiens) (P04150 whole entry, looked up): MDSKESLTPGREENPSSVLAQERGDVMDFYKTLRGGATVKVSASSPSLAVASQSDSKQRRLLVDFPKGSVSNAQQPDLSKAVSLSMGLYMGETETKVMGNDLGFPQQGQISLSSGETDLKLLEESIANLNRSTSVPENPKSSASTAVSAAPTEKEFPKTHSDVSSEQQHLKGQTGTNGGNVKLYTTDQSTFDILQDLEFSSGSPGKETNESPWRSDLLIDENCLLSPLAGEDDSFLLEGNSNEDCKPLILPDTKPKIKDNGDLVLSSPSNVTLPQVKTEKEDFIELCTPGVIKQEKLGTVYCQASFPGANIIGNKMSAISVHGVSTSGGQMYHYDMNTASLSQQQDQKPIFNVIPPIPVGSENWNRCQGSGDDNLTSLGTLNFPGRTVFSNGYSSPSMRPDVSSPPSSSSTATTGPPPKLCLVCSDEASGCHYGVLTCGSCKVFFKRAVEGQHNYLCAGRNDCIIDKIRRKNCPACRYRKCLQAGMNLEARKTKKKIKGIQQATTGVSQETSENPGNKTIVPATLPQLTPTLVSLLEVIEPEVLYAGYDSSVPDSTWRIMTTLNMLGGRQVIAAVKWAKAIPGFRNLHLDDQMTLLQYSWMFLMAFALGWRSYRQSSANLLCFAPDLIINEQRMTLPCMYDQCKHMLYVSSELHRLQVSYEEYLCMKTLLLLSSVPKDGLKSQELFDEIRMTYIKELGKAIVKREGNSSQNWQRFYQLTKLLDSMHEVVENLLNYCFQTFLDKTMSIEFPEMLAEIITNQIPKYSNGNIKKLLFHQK
# Sequence of Androgen receptor (Homo sapiens) (P10275 whole entry, looked up): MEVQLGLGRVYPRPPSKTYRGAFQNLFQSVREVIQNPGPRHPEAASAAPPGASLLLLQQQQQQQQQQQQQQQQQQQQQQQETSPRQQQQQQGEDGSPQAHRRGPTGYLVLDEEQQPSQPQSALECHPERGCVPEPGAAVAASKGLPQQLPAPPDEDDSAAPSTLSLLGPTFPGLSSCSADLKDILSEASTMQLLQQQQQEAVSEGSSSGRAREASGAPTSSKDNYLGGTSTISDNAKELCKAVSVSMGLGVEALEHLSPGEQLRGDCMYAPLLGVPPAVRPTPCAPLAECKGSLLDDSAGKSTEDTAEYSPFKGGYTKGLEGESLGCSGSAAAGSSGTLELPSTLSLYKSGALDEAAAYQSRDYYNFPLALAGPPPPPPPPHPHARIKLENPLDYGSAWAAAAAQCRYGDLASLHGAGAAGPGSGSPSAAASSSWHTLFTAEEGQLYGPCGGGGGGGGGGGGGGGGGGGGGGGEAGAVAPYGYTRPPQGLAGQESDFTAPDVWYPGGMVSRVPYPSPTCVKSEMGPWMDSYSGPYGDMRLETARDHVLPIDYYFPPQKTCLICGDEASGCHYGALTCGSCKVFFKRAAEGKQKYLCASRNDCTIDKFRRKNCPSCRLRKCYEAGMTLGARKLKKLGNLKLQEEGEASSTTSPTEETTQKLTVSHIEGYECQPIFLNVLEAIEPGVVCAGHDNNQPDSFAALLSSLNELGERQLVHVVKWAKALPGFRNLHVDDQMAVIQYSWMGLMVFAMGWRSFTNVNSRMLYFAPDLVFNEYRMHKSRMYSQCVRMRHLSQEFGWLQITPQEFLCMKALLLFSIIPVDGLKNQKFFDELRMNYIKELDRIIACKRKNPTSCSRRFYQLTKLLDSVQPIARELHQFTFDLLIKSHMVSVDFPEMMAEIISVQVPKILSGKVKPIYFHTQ
SMILES,Potency [1],Potency [2],Potency [3],Potency [4],Potency [5],outcome [6],Potency [7],outcome [8],Potency [9],Potency [10],Potency [11],Potency [12],Potency [13],Potency [14],Potency [15],Potency [16],Potency [17],Potency [18],Potency [19],Potency [20]
CC(=O)N(CC(C)C(=O)O)c1c(I)cc(I)c(N)c1I (stereo not drawn),inactive,inactive,inactive,inactive,inactive,inactive,inactive,inactive,inactive,inactive,inactive,inactive,inactive,inactive,inactive,inactive,,,,
NC(=O)OCC(O)COc1ccc(Cl)cc1 (stereo not drawn),inactive,inactive,inactive,inactive,inactive,inactive,inactive,inactive,inactive,inactive,inactive,inactive,inactive,inactive,,inactive,,,,
C[C@]12CCC(=O)C[C@@H]1CC[C@@H]1[C@@H]2CC[C@]2(C)C=CC[C@@H]12,inactive,inactive,inactive,inactive,inactive,inactive,inactive,inactive,inactive,inactive,inactive,inactive,inactive,,inactive,inactive,,,,
O=S(=O)(O)Oc1ccc(C(c2ccc(OS(=O)(=O)O)cc2)c2ccccn2)cc1,inactive,inactive,inactive,inactive,inactive,inactive,inactive,inactive,inactive,inactive,inactive,inactive,inactive,inactive,inactive,inactive,,,,
C[C@]12CC[C@@H]3c4ccc(OC(=O)c5ccccc5)cc4CC[C@H]3[C@@H]1CC[C@@H]2O,inactive,inactive,inactive,inactive,inactive,inactive,inactive,inactive,inactive,6.01 µM (active),inactive,2.98 µM (active),9.44 µM (active),,inactive,inactive,3.38 µM (active),1.33 µM (active),inactive,
Nc1nc(=O)n([C@@H]2CS[C@H](CO)O2)cc1F,inactive,inactive,inactive,inactive,inactive,inactive,inactive,inactive,inactive,inactive,inactive,inactive,inactive,inactive,inactive,inactive,,,,
CC(=O)c1ccc2c(c1)N(CCCN1CCN(CCO)CC1)c1ccccc1S2,inactive,inactive,inactive,inactive,inactive,inactive,inactive,inactive,inactive,inactive,inactive,13.3 µM (active),26.6 µM (active),21.1 µM (active),,inactive,,,,
C=CCN1CCCC1CNC(=O)c1cc(S(N)(=O)=O)cc(OC)c1OC (stereo not drawn),inactive,inactive,inactive,inactive,inactive,inactive,inactive,inactive,inactive,inactive,inactive,inactive,inactive,,inactive,inactive,,,,
COc1cc2[nH]c(C)c(CCN3CCN(c4ccccc4)CC3)c2cc1OC,inactive,inactive,inactive,inactive,inactive,inactive,inactive,inactive,inactive,inactive,inactive,18.8 µM (active),26.6 µM (active),29.8 µM (active),inactive,inactive,,,,
CCC(=O)O[C@@H]1CC(=O)O[C@H](C)C/C=C/C=C/[C@H](O)[C@H](C)C[C@H](CC=O)[C@H](O[C@@H]2O[C@H](C)[C@@H](O[C@H]3C[C@@](C)(O)[C@@H](OC(=O)CC)[C@H](C)O3)[C@H](N(C)C)[C@H]2O)[C@H]1OC,inactive,inactive,inactive,inactive,inactive,inactive,inactive,inactive,inactive,inactive,inactive,inactive,inactive,,inactive,inactive,,,,
NNc1nnc(Cc2ccncc2)c2ccccc12,inactive,inactive,inactive,inactive,inactive,inactive,inactive,inactive,inactive,inactive,inactive,inactive,inactive,,inactive,inactive,,inactive,inactive,inactive
COc1ccc(CNCC(O)COc2ccc3[nH]c(=O)ccc3c2)cc1OC (stereo not drawn),inactive,inactive,inactive,inactive,inactive,inactive,inactive,inactive,inactive,inactive,inactive,inactive,inactive,inactive,,inactive,,,,
CN1CC(O)c2cc(N=NC(N)=O)c(O)cc21 (stereo not drawn),inactive,inactive,inactive,inactive,inactive,inactive,inactive,inactive,inactive,inactive,inactive,inactive,,inactive,inactive,,,,,
CN[C@@H]1[C@@H](O)[C@@H](O[C@@H]2[C@@H](O)[C@H](OC3OC(CN)=CCC3N)[C@@H](N)C[C@H]2N)OC[C@]1(C)O (stereo partly drawn),inactive,inactive,inactive,inactive,inactive,inactive,inactive,inactive,inactive,inactive,inactive,inactive,inactive,,,inactive,,,,
